# Vaccinia mCherry: vaccinia inhibition (mCherry reporter) | Vaccinia virus mCherry reporter infection, fluorescence | Potency, µM (doses to about 36.5 µM), inactives show top-dose activity change, negative = inhibition, usual class: inhibitors | 310,000 tested, 0.63% active | AID 720579; calls by dose curve; tested in A549 cells; further: potency means the concentration at half of the fitted maximal effect; nearly all actives have a fitted effect of over 35% in size
# FMDV antiviral: foot and mouth disease virus antiviral activity. FMDV antiviral cell-based qHTS. Potency, µM (highest dose often 57.9 µM), for the others: at the highest dose activity change, negative = inhibition, most hits filed as inhibitors. 410,000 tested, 1.2% active. AID 1159524; calls by dose curve; tested in HEK293T cells; further: read-out not given here; potency means the concentration at half of the fitted maximal effect; nearly all actives have a fitted effect of over 45% in size
# HCMV inh: blocks human cytomegalovirus replication. activity change, negative = inhibition, % at 57.5 µM. 410,000 tested, 4.5% active. HFF cells, HCMV-luciferase reporter, 72 h; stronger effect = lower value; in the data active means activity change below about -60%; inconclusive means no clear call, values can overlap the other calls; inactive means above about -39%
#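 Two-dose cell screen: HFF monolayers treated with compounds and infected with luciferase-expressing HCMV at 1 PFU/cell, 72 h at 37C, then lysed for luciferase measurement.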
# VACV Venus inh: vaccinia inhibition (Venus reporter) | Vaccinia virus Venus reporter expression, fluorescence | AID 720580 | Potency, µM (series often up to 36.5 µM), without a hit: top-dose activity change, negative = inhibition, usual class: inhibitors | 330,000 tested, 0.46% active; calls by dose curve; tested in A549 cells; further: potency means the concentration at half of the fitted maximal effect; nearly all actives have a fitted effect of over 30% in size
# Sm TGR block: blocks Schistosoma mansoni thioredoxin glutathione reductase. Q962Y6. purified TGR, DTNB reduction, TNB absorbance 405 nm. Potency, µM (series often up to 114 µM), for the others: at the highest dose activity change, negative = inhibition, hits mostly inhibitors. 360,000 tested, 3% active. AID 485364; further: potency means the concentration at half of the fitted maximal effect; nearly all actives have a fitted effect of over 60% in size
#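 Kinetic colorimetric format: TGR-catalysed, NADPH-driven DTNB reduction monitored via TNB absorbance. Enzyme dispensed at 20 nM; compound exposure 15 min at room temperature before reaction start.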
# HCV inhibitor: inhibitors of hepatitis C virus infection; Huh7.5.1 HCVcc-Cre infection, luciferase reporter, 44 h; Potency, µM (series often up to 41.8 µM), inactives show at the top dose activity change, negative = inhibition, most hits filed as inhibitors; 340,000 tested, 3.4% active; further: potency means the concentration at half of the fitted maximal effect
#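 Infectious HCVcc-Cre (~0.5 moi) was added to cells just after compound, with cells seeded 4 h earlier at 1,000 per well. Luciferase activity after 44 h culture reported infection; substrate was incubated 15 min at room temperature before reading.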
# Numbers without * were called inactive; i = inactive; ? = inconclusive; · = no result shown; + = active, no number. In the library only some 9.3% were active in any assay of this set; here they are far more common. Unless noted, the call rests on the fitted dose curve; in most records, active means well fitted curve in the direction sought with a large enough effect; inconclusive means small, poorly fitted or top-dose-only effect, or another doubt; inactive means no such curve, though single readings can be large; an effect the other way counts as inactive or inconclusive. On the % scale 0 is the no-effect control and ±100 the full control effect.
SMILES,Vaccinia mCherry,FMDV antiviral,HCMV inh,VACV Venus inh,Sm TGR block,HCV inhibitor
CCCN(CCC)C(=O)CC(c1ccc(F)cc1)c1ccco1 (centres undefined),-12%,-23%,5,-6%,11µM*,-20%
S=c1nc[nH]c2c1ncn2C1CCCO1 (centres undefined),11µM*,-13%,16,?,3%,12%
Cc1c(Nc2nc3ccccc3n3c(C)nnc23)cccc1C(=O)O,-2%,-3%,11,-5%,6%,·
COc1cc2c3cc1Oc1cc(ccc1O)CC1c4c(cc(OC)c(O)c4Oc4ccc(cc4)CC3N(C)CC2)CC[N+]1(C)C (centres undefined),-11%,-7%,·,4%,·,·
N#CCC(=O)Nc1ccc(C(=O)NNC(=S)NC2CC2)cc1,i,6%,-97*,-13%,-8%,-12%
CCOC(=O)c1c(C)[nH]c(CCC(=O)NCCCN2CCN(c3ccc(F)cc3)CC2)c1C,-17%,?,-33,-14%,1%,·
Cc1cc(=O)oc2c(C(=O)/C=C/c3ccccc3)c(O)ccc12,-18%,-23%,-30,-12%,-22%,-8%
COc1ccccc1/C=C/C=N\N1CCN(Cc2ccccc2Cl)CC1,-23%,-17%,?,1%,5%,?
COc1ccc(S(=O)(=O)/N=C2\C=C(Nc3ccc(O)cc3)C(=O)c3ccccc32)cc1,5µM*,7.9µM*,-99*,3.5µM*,-3%,5.6µM*
CCOC(=O)c1[nH]c(C)c(C(=O)Nc2ccccc2C)c1C,·,25%,2,·,-4%,?
Cc1ccc(S(=O)(=O)c2nc(-c3cccc(C)c3)oc2N2CCCCC2)cc1,i,31%,28,-3%,20µM*,·
CCCN1C(=O)c2ccccc2NC1c1ccc(OC)cc1O (centres undefined),·,?,-91*,-14%,-4%,11%
CCN(CC)CCNC(=O)CN1C(=O)c2cccnc2Oc2ccc(C)cc21,-14%,-6%,0,-5%,-4%,·
CSc1ccc(C2Nc3cccc4cccc(c34)N2)cc1,·,22%,102,·,25µM*,9%
COc1ccc(-c2cnc(C(O)c3ccc(C(C)(C)C)cc3)[nH]2)cc1 (centres undefined),33%,-4%,-11,-4%,·,·
COc1ccc(Nc2ncc(C(=O)N3CCC4(CC3)OCCO4)c3ccccc23)cc1,·,-14%,-76*,-23%,-16%,-6%
COc1ccccc1CNC(=O)C1CCN(S(=O)(=O)c2cccc3cccnc23)CC1,8%,0%,-71*,-9%,7%,-7%
Cn1c(=NC(=O)CCl)sc2ccccc21,?,?,-99*,-29%,25µM*,2µM*
O=C(c1ccc2c(c1)N(Cc1ccccc1)C(=O)c1ccccc1S2(=O)=O)N1CCN(Cc2ccccc2)CC1,-22%,-9%,?,-18%,-10%,·
COc1ccc(C2C(C#N)=C(N)Oc3c2sc2nc(C)cc(C)c32)cc1 (centres undefined),-24%,40µM*,-68*,-13%,-8%,?
CC(C)CN1CCN(CC#Cc2ccccc2)CC1CCO (centres undefined),·,-1%,37,·,-30%,-5%
CC(=NNC(=S)Nc1cccc(C)c1)c1ccccn1,2µM*,39%,-98*,?,·,10µM*
COCCn1c(SCC(=O)Nc2ccc(C(N)=O)cc2)nc2c([nH]c3ccccc32)c1=O,-12%,-10%,63,-8%,-20%,-2%
CC(C)(C)c1nc2ccccc2c2nnc(SCC(=O)Nc3nccs3)n12,?,·,-19,-27%,7%,?
CCN(CC)C(=O)c1ccc2nc(-c3ccccc3)c(-c3ccccc3)nc2c1,-11%,-2%,-24,-3%,-12%,3%
SMILES,Vaccinia mCherry,FMDV antiviral,HCMV inh,VACV Venus inh,Sm TGR block,HCV inhibitor
Cc1cc(N2CCOCC2)nc2ccc(NC(=S)NCCC(C)C)cc12,?,-19%,-4,-28%,-34%,10µM*
Cc1nc(SCC(=O)Nc2nccs2)c(C#N)c(C)c1C,·,-25%,-69*,·,-7%,0%
Cc1ccc(NC(=O)[C@@H](NC(=O)c2cccc(S(=O)(=O)N3CCOCC3)c2)C(C)C)cc1C,-10%,61%,-26,-7%,-4%,10µM*
COc1ccc(S(=O)(=O)N2CCC(C(=O)N[C@H](C(=O)NC3CCCC3)C(C)C)CC2)cc1,-3%,27%,-22,-11%,89µM*,13%
C#CCn1c(S(=O)(=O)Cc2ccc(C)cc2)nc(-c2ccccc2)c1-c1ccccc1,-26%,-12%,-95*,-2%,6%,?
CCN1C(C(=O)c2ccccc2)=C(OC(=O)COc2ccc(C)cc2)c2ccccc2S1(=O)=O,?,-4%,-32,?,10µM*,·
COc1ccc(CCNC(=O)COc2ccc(-c3ccccc3)cc2)cc1OC,-5%,-17%,-34,3%,-2%,?
COc1cccc(/C=C/C(=O)c2ccc(C)c([N+](=O)[O-])c2)c1,i,-5%,-28,-3%,-1%,36%
COc1ccc(CCNc2nc(-c3sc(C)nc3C)cs2)cc1OC,·,25µM*,-29,·,0%,13µM*
Cc1ccc2nc(NC(=O)C3CCN(S(=O)(=O)c4cc([N+](=O)[O-])ccc4Cl)CC3)sc2c1,?,?,-10,?,-12%,6.3µM*
Nc1[nH]n2c(=O)cc(-c3ccccc3)nc2c1N=Nc1ccccc1,·,-22%,-79*,-15%,3%,-28%
CCOc1ccc(-n2c(=O)c3c(C)c(C)sc3n(Cc3c(F)cccc3Cl)c2=O)cc1,-11%,-5%,-9,-7%,10%,·
CCOC(=O)c1c(C)sc2c1N(C(=O)CCl)c1cc(Cl)ccc1S2,?,10µM*,-96*,-30%,2.5µM*,?
CCOC(=O)c1c(NC(=O)CSc2nnc(Cc3ccccc3)o2)sc(C(C)=O)c1C,·,?,14,·,12%,?
C[C@@H]1CN([C@H](C)CO)C(=O)c2c(c3ccccc3n2C)-c2ccccc2CO[C@@H]1CN(C)S(=O)(=O)c1cccs1,?,-24%,-81*,-24%,·,·
Nc1cc(=O)[nH]c(SCC(=O)NNC(=O)Cc2ccccc2)n1,6%,-12%,?,3%,36%,0%
Cc1ccc(S(=O)(=O)N(C)C[C@@H]2Oc3ccc(NC(=O)CCC(F)(F)F)cc3CC(=O)N([C@@H](C)CO)C[C@@H]2C)cc1,-8%,-21%,?,?,·,?
CCc1ccccc1NC(=S)N(CCN(C)C)C(C)c1ccccn1 (centres undefined),·,-1%,8,·,-3%,22µM*
O=C1C=C(c2ccc3[nH]ccc3c2)C[C@@H](c2ccc(Cl)cc2)C1,?,0%,-9,?,7%,?
CCOc1ccc(N=C(NN)c2ccc3ccccc3n2)cc1,-13%,8.9µM*,-69*,-16%,2%,?

# Bioassay records: PubChem BioAssay, National Center for Advancing Translational Sciences (NCATS)
